sEH inh – inhibitors of human soluble epoxide hydrolase; recombinant human sEH enzymatic activity assay; inhibition, % at 2 µM; hit rate 0.34% among 91,000; AID 707; P34913; in the data active means inhibition above about 80%
CYP2C9 inhib – human CYP2C9 inhibition; AID 777; hit rate 20% among 96,000; inhibition, % at 5 µM; CYP2C9 Supersomes, luciferin-H conversion, luminescence; P11712;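 active means blocking of liver enzyme CYP2C9 beyond about 50% at 5 µM, limit read from the data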
Target sequence (P11712 whole entry, looked up): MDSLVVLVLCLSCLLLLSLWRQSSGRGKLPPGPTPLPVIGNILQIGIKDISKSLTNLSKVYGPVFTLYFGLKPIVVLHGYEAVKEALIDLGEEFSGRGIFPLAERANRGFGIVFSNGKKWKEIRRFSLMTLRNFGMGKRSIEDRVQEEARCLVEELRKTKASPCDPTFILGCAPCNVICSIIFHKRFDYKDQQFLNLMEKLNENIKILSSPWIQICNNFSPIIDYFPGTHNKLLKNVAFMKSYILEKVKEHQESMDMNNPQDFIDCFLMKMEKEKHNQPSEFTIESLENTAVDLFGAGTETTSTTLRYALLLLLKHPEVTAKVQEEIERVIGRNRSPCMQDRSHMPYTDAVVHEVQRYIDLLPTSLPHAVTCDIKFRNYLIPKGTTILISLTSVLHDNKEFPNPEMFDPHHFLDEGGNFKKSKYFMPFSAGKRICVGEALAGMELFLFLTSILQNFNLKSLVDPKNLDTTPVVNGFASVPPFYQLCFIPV
sEH activator – soluble epoxide hydrolase (human) activation; purified human sEH enzymatic activity, activator screen; activation, % at 2 µM; hit rate 0.04% among 91,000; AID 717; in the data active means activation above about 37%
CYP2C9 activ – activators of human CYP2C9; hit rate 1.4% among 96,000; P11712; activation factor at 5 µM; recombinant CYP2C9, luciferin-H conversion, luminescence; hits give high values; factor 1 = untreated enzyme, 0 = blocked;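 active means activation factor of 2 or more for CYP2C9 at a 5 µM dose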;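 further: 0 = sulfaphenazole-blocked wells and 1 = vehicle-only wells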
CYP2C19 inhib – inhibitors of human CYP2C19 | P33261 | CYP2C19 Supersomes, luciferin-H EGE luminescence, 30 min | inhibition, % at 5 µM | hit rate 21% among 96,000;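 active means CYP2C19 inhibition above a set limit at 5 µM in the primary screen, cut at about 50% in these data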;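 further: plate controls were negative control wells for no effect and 2.5 mM tranylcypromine positive control for full effect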
CYP2C19 activ – activators of human cytochrome P450 2C19; activation factor at 5 µM; recombinant CYP2C19, luciferin-H EGE luminescence; hits give high values; 0 = fully inhibited enzyme, 1 = untreated enzyme; 96,000 tested, under 10 active;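 active means activation factor of at least 2 at 5 µM in the primary screen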;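 further: 0 = wells with 2.5 mM tranylcypromine and 1 = vehicle-only wells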
The depositor's hits bear a star. Most compounds without a hit are left out; they make up all but 27% or so of the library.

What do the screens show for `Cc1ccc(-n2nc(C(=O)N3CCOCC3)cc2-c2ccc(Cl)cc2)cc1`?
sEH inh: 4.2; CYP2C9 inhib: 70.7*; sEH activator: -2.5; CYP2C9 activ: 0.3; CYP2C19 inhib: 21.8; CYP2C19 activ: 0.8

What do the screens show for `CC(C)COC(=O)N(C)c1ccc(C(O)(C(F)(F)F)C(F)(F)F)cc1`?
sEH inh: -6.7; CYP2C9 inhib: 41.6; sEH activator: 6.2; CYP2C9 activ: 0.6; CYP2C19 inhib: 11.4; CYP2C19 activ: 0.9

How did CSc1nsc(/C=C/Nc2ccc(C)cc2)c1C#N do in these assays?
sEH inh: -15.2; CYP2C9 inhib: 27.1; sEH activator: 16.3; CYP2C9 activ: 0.7; CYP2C19 inhib: 7.0; CYP2C19 activ: 0.9

Results for COCCNC(=O)c1nc2c(nnn2Cc2cc(C)ccc2C)c(=O)[nH]1 ?
sEH inh: -3.9; sEH activator: 3.2

Results for COC(=O)c1[nH]c2ccccc2c1NC(=O)CN1CCC(C(N)=O)(N2CCCCC2)CC1 ?
sEH inh: -7.7; CYP2C9 inhib: 48.6; sEH activator: 12.3; CYP2C9 activ: 0.5; CYP2C19 inhib: 17.7; CYP2C19 activ: 0.8

How did CN1CCc2c(C#N)c(N3CCCCC3)nc(NCc3ccccc3)c2C1 do in these assays?
sEH inh: -1.4; CYP2C9 inhib: 74.1*; sEH activator: 1.1; CYP2C9 activ: 0.3; CYP2C19 inhib: 32.7; CYP2C19 activ: 0.7

How did CCOC(=O)c1c(NC(=O)CNCCO)sc(C)c1C do in these assays?
sEH inh: 12.2; CYP2C9 inhib: 65.2*; sEH activator: -11.3; CYP2C9 activ: 0.3; CYP2C19 inhib: 33.1; CYP2C19 activ: 0.7

What do the screens show for `O=C(C1CCC1)N1CCc2cc(S(=O)(=O)N3CCN(c4ccccn4)CC3)ccc21`?
CYP2C9 inhib: 40.1; CYP2C9 activ: 0.6; CYP2C19 inhib: -0.2; CYP2C19 activ: 1

What do the screens show for `O=C(NCCCN1CCCC1)c1cccc(N2CCCC2=O)c1`?
sEH inh: 14.8; sEH activator: -12.5

What do the screens show for `CSc1ccc(C2C(C#N)=C(N)Oc3c2ccc(=O)c2c(C)oc(C)c32)cc1` (stereo not drawn)?
sEH inh: 12.7; CYP2C9 inhib: 59.4*; sEH activator: -11.0; CYP2C9 activ: 0.4; CYP2C19 inhib: 16.7; CYP2C19 activ: 0.8

How did OC(c1ccc(Cl)cc1)c1nnc(-c2ccccc2)o1 (stereo not drawn) do in these assays?
sEH inh: 8.6; CYP2C9 inhib: 88.3*; sEH activator: -5.5; CYP2C9 activ: 0.1; CYP2C19 inhib: 99.7*; CYP2C19 activ: 0

What do the screens show for `CC(C)C(C(=O)Nc1cccnc1)N1C(=O)c2ccccc2C1=O` (stereo not drawn)?
sEH inh: 4.8; CYP2C9 inhib: 63.2*; sEH activator: -9.8; CYP2C9 activ: 0.4; CYP2C19 inhib: 30.2; CYP2C19 activ: 0.7

What do the screens show for `CCCn1c(N2CCC(Cc3ccccc3)CC2)nc2c1c(=O)[nH]c(=O)n2C`?
sEH inh: -4.4; CYP2C9 inhib: 56.6*; sEH activator: 5.8; CYP2C9 activ: 0.4; CYP2C19 inhib: 83.2*; CYP2C19 activ: 0.2

What do the screens show for `CCC(=O)N/C(=N/c1nc(C)cc(C)n1)Nc1cccc(OC)c1`?
sEH inh: 10.7; CYP2C9 inhib: 17.0; sEH activator: -9.5; CYP2C9 activ: 0.8; CYP2C19 inhib: 14.1; CYP2C19 activ: 0.9

How did Cc1ccc(Oc2ccccc2/C=C2\SC(=O)N(C)C2=O)cc1 do in these assays?
sEH inh: 4.8; CYP2C9 inhib: 32.0; sEH activator: -5.2; CYP2C9 activ: 0.7; CYP2C19 inhib: 51.0*; CYP2C19 activ: 0.5

Results for O=C(CCc1ccc(S(=O)(=O)N2CCOCC2)cc1)Nc1cc(Cl)ccc1N1CCOCC1 ?
sEH inh: 1.8; CYP2C9 inhib: 43.0; sEH activator: -2.2; CYP2C9 activ: 0.6; CYP2C19 inhib: 9.7; CYP2C19 activ: 0.9

Results for O=C(CSc1nc2ccccc2o1)NCc1n[nH]c(=O)c2ccccc12 ?
sEH inh: -8.7; CYP2C9 inhib: -50.4; sEH activator: 10.2; CYP2C9 activ: 1.5; CYP2C19 inhib: -12.8; CYP2C19 activ: 1.1

Results for COc1cccc(NS(=O)(=O)c2ccc3[nH]cc(C(=O)NC4CC4)c(=O)c3c2)c1 ?
sEH inh: 10.0; CYP2C9 inhib: 52.0*; sEH activator: -7.7; CYP2C9 activ: 0.5; CYP2C19 inhib: 13.0; CYP2C19 activ: 0.9

Results for CCN1C(=O)c2cccc3c(S(=O)(=O)Nc4nc(C)cs4)ccc1c23 ?
sEH inh: -8.4; CYP2C9 inhib: 92.6*; sEH activator: 7.8; CYP2C9 activ: 0.1; CYP2C19 inhib: 22.6; CYP2C19 activ: 0.8

Results for Cc1ccc(CNC(=O)C(OC(=O)c2ccco2)C(C)C)cc1 (stereo not drawn) ?
CYP2C9 inhib: 61.1*; CYP2C9 activ: 0.4; CYP2C19 inhib: 85.7*; CYP2C19 activ: 0.1

How did CCC(C)OC(=O)c1[nH]c2c(c1C)C(=O)CC(c1ccc(N(C)C)cc1)C2 (stereo not drawn) do in these assays?
CYP2C9 inhib: 53.4*; CYP2C9 activ: 0.5; CYP2C19 inhib: 67.9*; CYP2C19 activ: 0.3

What do the screens show for `O=C1c2ccccc2C(=O)N1Cc1nc(-c2ccccc2)no1`?
CYP2C9 inhib: 14.0; CYP2C9 activ: 0.9; CYP2C19 inhib: 49.3; CYP2C19 activ: 0.5

Results for O=C(c1ccc(Cl)cc1)c1cn[nH]c1-c1ccccc1O ?
sEH inh: 1.7; CYP2C9 inhib: 86.5*; sEH activator: -2.6; CYP2C9 activ: 0.1; CYP2C19 inhib: 95.2*; CYP2C19 activ: 0

Results for CCOC(=O)C1=C(C)NC2=C(C(=O)CCC2)C1c1ccc(N(C)C)cc1 (stereo not drawn) ?
sEH inh: -15.2; CYP2C9 inhib: 28.7; sEH activator: 16.3; CYP2C9 activ: 0.7; CYP2C19 inhib: 31.4; CYP2C19 activ: 0.7

How did Brc1ccc(-c2noc(CCc3ccccc3)n2)o1 do in these assays?
sEH inh: 1.0; CYP2C9 inhib: 10.2; sEH activator: -3.6; CYP2C9 activ: 0.9; CYP2C19 inhib: 47.4; CYP2C19 activ: 0.5

Results for O=C(/C=C/c1ccc([N+](=O)[O-])cc1)NCC1CCCO1 (stereo not drawn) ?
sEH inh: -21.1; CYP2C9 inhib: -15.9; sEH activator: 19.0; CYP2C9 activ: 1.2; CYP2C19 inhib: -12.4; CYP2C19 activ: 1.1

How did Cc1ccc(-c2nnc(SCC(=O)N3CCCC3)o2)cc1 do in these assays?
sEH inh: -7.5; CYP2C9 inhib: 8.6; sEH activator: 6.1; CYP2C9 activ: 0.9; CYP2C19 inhib: 11.8; CYP2C19 activ: 0.9

How did COc1ccc2c(COC(=O)c3n[nH]c4ccccc34)cc(=O)oc2c1 do in these assays?
sEH inh: -3.7; CYP2C9 inhib: 55.5*; sEH activator: 1.6; CYP2C9 activ: 0.4; CYP2C19 inhib: 17.0; CYP2C19 activ: 0.8

How did CCOC(=O)N1CCN(S(=O)(=O)c2ccc(OCC)cc2)CC1 do in these assays?
sEH inh: -6.5; CYP2C9 inhib: 35.4; sEH activator: 7.3; CYP2C9 activ: 0.6; CYP2C19 inhib: 76.5*; CYP2C19 activ: 0.2

High-throughput results (PubChem)
